Source: PubChem BioAssay (Tox21)
Inconclusive results are not listed. Active and inactive are the calls of the source. Unless noted, calls follow the shape of the full dose curve.

Columns and labels:
[1] = Nuclear factor erythroid 2-related factor 2/antioxidant responsive element (Nrf2/ARE) small molecule agonists: qHTS cell viability counter screen in human keratinocytes (AID 1919968; active = well fitted curve in the direction sought with a large enough effect in the repeat runs; an effect the other way counts as inactive or inconclusive; also: nearly all actives have a fitted effect of over 55% in size)
Procedure, shortened: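 KeratinoSens cells (HaCaT keratinocytes stably carrying an ARE-luciferase reporter) were seeded at 1,500 cells/well and rested 5 h at 37 C/5% CO2. They were then exposed to compounds in DMSO for 23 h. Viability was read by CellTiter-Fluor fluorescence after 1 h.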

[2] = target: Gonadotropin-releasing hormone receptor (Homo sapiens) (UniProt P30968); assay: Human gonadotropin-releasing hormone receptor (GnRHR) small molecule agonists, calcium flux assay in GnRHR-HEK293 cells (AID 1920063); also: nearly all actives have a fitted effect of over 35% in size
Procedure, shortened: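 HEK293 cells stably expressing human GnRHR were plated 18 h at 37 °C, loaded with calcium dye 1 h at 37 °C, then given compound in agonist mode; fluorescence (Ex/Em 480/540) read kinetically for 3 min at 1 s intervals.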

[3] = target: KiSS-1 receptor (Homo sapiens) (UniProt Q969F8); assay: Human kisspeptin (KISS1R) small molecule agonists, calcium flux assay in KISS1R-HEK293 cells (AID 1920064; active = well fitted curve in the direction sought with a large enough effect in the repeat runs; an effect the other way counts as inactive or inconclusive)
Procedure, shortened: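 HEK293 cells stably expressing human KISS1R were plated 18 h at 37 °C, loaded with calcium dye for 1 h at 37 °C, then given compound by pin tool. Fluorescence (Ex/Em 480/540) was read kinetically for 3 min.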

[4] = G protein-coupled receptor (GPCR) small molecule agonists, calcium flux assay: HEK293 wild type cell line counter screen (AID 1920065)
Procedure, shortened: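 Cells were plated and cultured 18 h at 37 C/5% CO2, then loaded with calcium dye for 1 h at 37 C. Compounds in DMSO were pin-transferred in agonist mode, and fluorescence (Ex/Em 480/540) was read kinetically for 3 min at 1 s intervals.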

[5] = p53 small molecule agonists, cell-based qHTS assay with human liver microsomes (AID 1963577)
Procedure, shortened: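 Compounds act here after metabolic activation: human liver microsomes and NADPH, both at 0.5 mg/mL final, were co-added to p53RE-bla cells. Incubation ran 16 h at 37 C, followed by LiveBLAzer detection.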

[6] = p53 small molecule agonists, cell-based qHTS assay with rat liver microsomes (AID 1963578)
Procedure, shortened: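 Read-out is beta-lactamase reporter fluorescence (LiveBLAzer, 2 h, room temperature, dark) in p53RE-bla cells treated 16 h at 37 C with compound, rat liver microsomes and NADPH, both 0.5 mg/mL final.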

[7] = p53 small molecule agonists, cell-based qHTS assay with human liver microsomes: qHTS cell viability counter screen (AID 1963579); also: nearly all actives have a fitted effect of over 45% in size
Procedure, shortened: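 Cells carrying the p53 response-element beta-lactamase reporter are treated for 16 h at 37 C with test compounds in the presence of human liver microsomes and NADPH (both 0.5 mg/mL final); ATP-based CellTiter-Glo luminescence then reports viability.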

[8] = p53 small molecule agonists, cell-based qHTS assay with rat liver microsomes: qHTS cell viability counter screen (AID 1963580); also: nearly all actives have a fitted effect of over 45% in size
Procedure, shortened: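 HCT-116 p53RE-bla, 4,000 cells/well, 5 h pre-incubation; cpd + rat liver microsomes 0.5 mg/mL + NADPH 0.5 mg/mL (final); 16 h, 37 C; CellTiter-Glo, 30 min RT; luminescence.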

[9] = p53 small molecule agonists, cell-based qHTS assay: qHTS cell viability counter screen (AID 1963581); also: nearly all actives have a fitted effect of over 45% in size
Procedure, shortened: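 p53RE-bla HCT-116 cells were exposed to compounds for 16 h at 37 C; after the beta-lactamase FRET read in the same wells, CellTiter-Glo was added and luminescence (intracellular ATP) read after 30 min at room temperature.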

[10] = p53 small molecule agonists, cell-based qHTS assay (AID 1963582; active = well fitted activation curve with a large enough effect in the signal ratio in the repeat runs, not every such curve was filed as active; the % refers to the signal ratio)
Procedure, shortened: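 p53RE-bla beta-lactamase reporter cells rested 5 h at 37 C/5% CO2, then received compounds in DMSO by pin transfer and were incubated 16 h at 37 C. LiveBLAzer B/G FRET substrate was loaded for 2 h at room temperature before fluorescence reading.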

[11] = target: 5-hydroxytryptamine receptor 2A (Homo sapiens) (UniProt P28223); assay: 5-hydroxytryptamine receptor 2A (HTR2A) small molecule antagonists, cell-based qHTS assay (AID 1963586); also: nearly all actives have a fitted effect of over 45% in size
Procedure, shortened: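 Antagonist-mode intracellular calcium assay: DOI (4 nM) added after 5 min compound pre-incubation at room temperature to dye-loaded HTR2A-CHO cells. Fluorescence followed for 3 min, sampled every second.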

[12] = target: 5-hydroxytryptamine receptor 2A (Homo sapiens) (UniProt P28223); assay: 5-hydroxytryptamine receptor 2A (HTR2A) small molecule agonists, cell-based qHTS assay (AID 1963587); also: nearly all actives have a fitted effect of over 30% in size
Procedure, shortened: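 Kinetic calcium-flux fluorescence (2 min, 1 sec intervals) after compound addition in agonist mode. HTR2A-CHO cells were cultured 18 h, then dye-loaded 1 h at 37 C.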

[13] = target: Muscarinic acetylcholine receptor M1 (Homo sapiens) (UniProt P11229); assay: Cholinergic receptor muscarinic 1 (CHRM1) small molecule antagonists, cell-based qHTS assay (AID 1963588); also: nearly all actives have a fitted effect of over 40% in size
Procedure, shortened: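 CHRM1-CHO calcium-flux assay, antagonist mode. Cells were seeded 18 h, dye-loaded 1 h at 37 C and given compound for 5 min at RT, then acetylcholine was added at 50nM. FDSS fluorescence was read 3 min; 15 concentrations, three runs.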

[14] = target: Muscarinic acetylcholine receptor M1 (Homo sapiens) (UniProt P11229); assay: Cholinergic receptor muscarinic 1 (CHRM1) small molecule agonists, cell-based qHTS assay (AID 1963589); also: nearly all actives have a fitted effect of over 35% in size
Procedure, shortened: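 CHO cells stably expressing human CHRM1, seeded 18 h at 37 C/5% CO2, dye-loaded 1 h at 37 C, then given compound in agonist mode; intracellular calcium fluorescence read kinetically at 1 s intervals. Fifteen concentrations, three independent runs.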

[15] = cAMP Responsive Elements (CRE) small molecule agonists, cell-based qHTS assay (AID 1963590)
Procedure, shortened: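 CRE-bla HEK 293T cells in DMEM with 10% dialyzed FBS, NEAA, pyruvate and 25 mM HEPES were plated 18 h at 37 C/5% CO2, then exposed to compounds in DMSO for 3 h before LiveBLAzer B/G FRET substrate addition.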

[16] = target: Beta-2 adrenergic receptor (Homo sapiens) (UniProt P07550); assay: Adrenergic beta2 receptor (ADRB2) small molecule agonists, cell-based qHTS assay (AID 1963593);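 also: CHO cells stably overexpressing human ADRB2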
Procedure, shortened: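 CHO cells stably over-expressing ADRB2 were plated overnight at 37C, then dosed with compounds plus a stimulation mix containing 100uM IBMX and 25uM Ro-20-1724 for 0.5hr at room temperature. cAMP was measured by HTRF competition, 1hr.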

[17] = target: D(2) dopamine receptor (Homo sapiens) (UniProt P14416); assay: Dopamine D2 receptor (DRD2) small molecule agonists, cell-based qHTS assay (AID 1963594); also: nearly all actives have a fitted effect of over 35% in size
Procedure, shortened: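 cAMP accumulation in DRD2-HEK293 cells measured by HTRF after 1 h detection; compounds added 10 min before NKH477 (200nM […]) forskolin-analogue stimulation, 30 min at room temperature, with Ro20-1724 present at 0.1 mM final.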

[18] = target: D(2) dopamine receptor (Homo sapiens) (UniProt P14416); assay: Dopamine D2 receptor (DRD2) small molecule antagonists, cell-based qHTS assay (AID 1963595; active = well fitted inhibition curve with a large enough effect in the signal ratio in the repeat runs, with a control signal flat; the % refers to the signal ratio)
Procedure, shortened: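 HTRF cAMP read-out at 665 and 620 nm emission (340 nm excitation). Antagonist mode: compounds were tested against 12 nM quinpirole in DRD2-HEK293 cells, with 200 nM NKH477 raising cAMP and 0.1 mM Ro20-1724 blocking its breakdown.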

[19] = target: Beta-2 adrenergic receptor (Homo sapiens) (UniProt P07550); assay: Adrenergic beta2 receptor (ADRB2) small molecule antagonists, cell-based qHTS assay (AID 1963592); also: series mostly up to about 92 µM; nearly all actives have a fitted effect of over 50% in size
Procedure, shortened: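 Cells (CHO, stable ADRB2 overexpression) incubated 18-20hr at 37C; compounds added from DMSO; agonist mix (1nM isoproterenol, 100uM IBMX, 25uM Ro-20-1724) added; 0.5hr RT; d2-cAMP and anti-cAMP-cryptate added; 1hr RT; 665/615 nm read.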

[20] = cAMP Responsive Elements (CRE) small molecule antagonists, cell-based qHTS assay (AID 1963591; active = well fitted inhibition curve with a large enough effect in the signal ratio in the repeat runs, not every such curve was filed as active; the % refers to the signal ratio)
Procedure, shortened: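 CRE-bla HEK293T cells were plated 18 h at 37 °C/5% CO2, pinned with compound in DMSO, then stimulated with NKH477 at 0.25 uM final for 3 h. LiveBLAzer B/G FRET substrate was added and plates incubated 2 h at room temperature.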

Measured: Potency

Sequence of Muscarinic acetylcholine receptor M1 (Homo sapiens) (P11229 whole entry, looked up): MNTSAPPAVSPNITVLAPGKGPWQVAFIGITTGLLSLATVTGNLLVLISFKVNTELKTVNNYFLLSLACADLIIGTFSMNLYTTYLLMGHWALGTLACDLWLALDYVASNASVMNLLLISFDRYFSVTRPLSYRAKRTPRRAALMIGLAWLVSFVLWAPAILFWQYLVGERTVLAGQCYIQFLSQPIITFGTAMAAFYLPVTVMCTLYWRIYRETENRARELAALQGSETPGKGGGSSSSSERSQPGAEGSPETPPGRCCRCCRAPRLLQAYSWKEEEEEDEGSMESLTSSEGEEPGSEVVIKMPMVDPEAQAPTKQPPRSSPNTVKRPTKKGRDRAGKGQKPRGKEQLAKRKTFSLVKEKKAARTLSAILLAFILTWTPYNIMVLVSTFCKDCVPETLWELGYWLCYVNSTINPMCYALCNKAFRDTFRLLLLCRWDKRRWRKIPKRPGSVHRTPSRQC
Sequence of Beta-2 adrenergic receptor (Homo sapiens) (P07550 whole entry, looked up): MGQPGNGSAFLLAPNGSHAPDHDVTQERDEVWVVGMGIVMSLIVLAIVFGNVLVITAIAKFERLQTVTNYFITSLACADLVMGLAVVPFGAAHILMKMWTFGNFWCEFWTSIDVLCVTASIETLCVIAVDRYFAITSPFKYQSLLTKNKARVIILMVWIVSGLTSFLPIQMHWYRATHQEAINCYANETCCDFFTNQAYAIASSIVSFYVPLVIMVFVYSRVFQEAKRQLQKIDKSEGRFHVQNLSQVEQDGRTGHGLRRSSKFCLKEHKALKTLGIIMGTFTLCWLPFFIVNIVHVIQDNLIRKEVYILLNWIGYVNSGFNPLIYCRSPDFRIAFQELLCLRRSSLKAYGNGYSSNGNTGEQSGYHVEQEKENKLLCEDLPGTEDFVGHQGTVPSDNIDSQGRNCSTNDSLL
Sequence of Gonadotropin-releasing hormone receptor (Homo sapiens) (P30968 whole entry, looked up): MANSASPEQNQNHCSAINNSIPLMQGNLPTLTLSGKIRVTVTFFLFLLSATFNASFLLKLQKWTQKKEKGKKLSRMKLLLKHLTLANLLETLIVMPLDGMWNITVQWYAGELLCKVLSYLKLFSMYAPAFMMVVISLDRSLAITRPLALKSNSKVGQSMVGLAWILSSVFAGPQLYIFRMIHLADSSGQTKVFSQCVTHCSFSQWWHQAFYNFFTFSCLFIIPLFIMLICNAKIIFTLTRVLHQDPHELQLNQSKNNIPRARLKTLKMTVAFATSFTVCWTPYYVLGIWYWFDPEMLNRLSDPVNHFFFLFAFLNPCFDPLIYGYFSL
Sequence of KiSS-1 receptor (Homo sapiens) (Q969F8 whole entry, looked up): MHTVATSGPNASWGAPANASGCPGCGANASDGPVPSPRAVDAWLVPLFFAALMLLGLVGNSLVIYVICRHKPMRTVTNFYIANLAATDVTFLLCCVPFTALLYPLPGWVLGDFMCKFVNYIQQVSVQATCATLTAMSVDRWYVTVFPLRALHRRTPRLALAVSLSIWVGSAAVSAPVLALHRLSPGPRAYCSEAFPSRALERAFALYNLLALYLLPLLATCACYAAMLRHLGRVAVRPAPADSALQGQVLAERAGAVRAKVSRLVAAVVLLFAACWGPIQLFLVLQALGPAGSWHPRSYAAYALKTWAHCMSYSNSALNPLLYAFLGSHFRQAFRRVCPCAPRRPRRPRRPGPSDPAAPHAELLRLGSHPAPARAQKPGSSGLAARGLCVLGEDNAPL
Sequence of 5-hydroxytryptamine receptor 2A (Homo sapiens) (P28223 whole entry, looked up): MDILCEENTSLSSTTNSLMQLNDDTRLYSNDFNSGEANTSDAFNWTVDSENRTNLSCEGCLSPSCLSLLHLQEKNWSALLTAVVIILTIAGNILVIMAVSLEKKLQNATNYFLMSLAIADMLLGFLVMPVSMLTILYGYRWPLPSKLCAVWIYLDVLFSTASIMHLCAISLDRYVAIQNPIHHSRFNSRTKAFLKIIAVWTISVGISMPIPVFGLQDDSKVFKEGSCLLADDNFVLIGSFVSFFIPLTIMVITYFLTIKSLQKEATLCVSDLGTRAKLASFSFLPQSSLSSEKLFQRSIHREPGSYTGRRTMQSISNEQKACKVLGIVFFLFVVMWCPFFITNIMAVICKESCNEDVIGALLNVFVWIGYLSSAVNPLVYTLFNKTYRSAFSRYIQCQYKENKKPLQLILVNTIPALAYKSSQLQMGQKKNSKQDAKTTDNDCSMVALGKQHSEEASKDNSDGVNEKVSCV
Sequence of D(2) dopamine receptor (Homo sapiens) (P14416 whole entry, looked up): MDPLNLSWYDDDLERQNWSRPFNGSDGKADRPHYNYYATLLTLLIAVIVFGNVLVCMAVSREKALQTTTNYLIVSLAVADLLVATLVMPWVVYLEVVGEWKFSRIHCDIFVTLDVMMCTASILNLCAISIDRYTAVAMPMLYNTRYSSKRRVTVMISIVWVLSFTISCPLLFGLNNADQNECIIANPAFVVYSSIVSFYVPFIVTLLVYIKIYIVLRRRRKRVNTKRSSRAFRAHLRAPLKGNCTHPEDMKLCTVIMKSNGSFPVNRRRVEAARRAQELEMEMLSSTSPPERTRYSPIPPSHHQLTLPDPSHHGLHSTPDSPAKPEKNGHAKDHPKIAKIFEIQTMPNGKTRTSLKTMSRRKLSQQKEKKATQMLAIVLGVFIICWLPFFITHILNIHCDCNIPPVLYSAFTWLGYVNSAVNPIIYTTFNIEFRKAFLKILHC

CC(C)COC(=O)/C=C/c1ccccc1
inactive: [1] | [2] | [3] | [4] | [5] | [6] | [7] | [8] | [9] | [10] | [11] | [12] | [13] | [14] | [15] | [16] | [17] | [18]

O=c1[nH]nc(-c2ccc([N+](=O)[O-])o2)o1
inactive: [1] | [2] | [3] | [4] | [5] | [6] | [7] | [8] | [9] | [10] | [11] | [12] | [13] | [14] | [19] | [17] | [18]

O=C(CN1CCNCC1)NC1CCCCC1
inactive: [1] | [2] | [3] | [4] | [5] | [6] | [7] | [8] | [9] | [10] | [11] | [12] | [13] | [14] | [20] | [19] | [16] | [17] | [18]

O=C(OCCOCCOCCOC(=O)c1ccccc1)c1ccccc1
inactive: [1] | [2] | [3] | [4] | [5] | [6] | [7] | [8] | [9] | [10] | [11] | [12] | [13] | [14] | [19] | [16] | [17] | [18]

CC(=O)Nc1ccccc1O
inactive: [1] | [2] | [3] | [4] | [5] | [6] | [7] | [8] | [9] | [10] | [11] | [12] | [13] | [14] | [20] | [16] | [17] | [18]

C[C@]12C(=O)OC(=O)[C@H]1[C@H]1C=C[C@@H]2C1
inactive: [1] | [2] | [3] | [4] | [5] | [6] | [7] | [8] | [9] | [10] | [12] | [13] | [14] | [15] | [19] | [18]

CC(=O)[C@H]1[C@H](C#N)C[C@H]2[C@@H]3CC=C4C[C@@H](O)CC[C@]4(C)[C@H]3CC[C@@]21C
inactive: [1] | [2] | [3] | [4] | [5] | [6] | [7] | [8] | [9] | [10] | [15] | [19] | [17] | [18]

C[C@@H]1C[C@H]2O[C@@]3(O[C@@H]2C(C)(C)O)[C@H](O)[C@@]2(C)[C@@H]4CC[C@H]5C(C)(C)[C@@H](O[C@@H]6OC[C@@H](O)[C@H](O)[C@H]6O)CC[C@@]56C[C@@]46CC[C@]2(C)[C@@H]13
inactive: [1] | [2] | [3] | [4] | [5] | [6] | [7] | [8] | [9] | [12] | [13] | [14] | [19] | [17]
